# Measurements as given in PubChem BioAssay (NCI).
# Compounds without any hit were thinned out: in the full panel of roughly 79,000, 15% have a hit. Calls of active or inactive are those of the source. No stated cut-off is given here; in the data, active means growth inhibition above about 70%; inactive means the rest.
# Assay: NCI Yeast Anticancer Drug Screen. Data for the rad50 strain (AID 155);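 further: 0% = growth of vehicle-only cultures of the same strain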
# Conditions: S. cerevisiae rad50 strain growth inhibition; at 50.0 µM; stronger effect = higher value
# Procedure, shortened: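 Readout: growth inhibition relative to vehicle-treated cultures. Compound exposure was carried out in a genetically defined yeast strain deficient in DNA damage repair.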
row,Structure (SMILES),growth inhibition
1,CCC1NC(N=Nc2ccc([N+](=O)[O-])cc2)(P(=O)(OC(C)C)OC(C)C)OC1=O (configuration not stated),44.5% (inactive)
2,CC1CSC(=S)N1C(=O)N1C(=S)SCC1C (configuration not stated),-42.4% (inactive)
3,CCCC(=O)N(CC)CC,11.2% (inactive)
4,O=C(O)c1cccc2c1C1CCC2c2cccc(C(=O)O)c21,-29.2% (inactive)
5,C(=C(c1ccccc1)c1ccccc1)=C(c1ccccc1)c1ccccc1,30.8% (inactive)
6,CC(=O)Oc1cc(Oc2c(OC(C)=O)cc(Oc3c(OC(C)=O)cc(OC(C)=O)c(OC(C)=O)c3OC(C)=O)cc2OC(C)=O)cc(OC(C)=O)c1OC(C)=O,6.15% (inactive)
7,NC(=O)NC(NC(=O)NC(NC(N)=O)c1ccco1)c1ccco1 (configuration not stated),11.3% (inactive)
8,Clc1nc(Cl)c2ncn(C3CCCO3)c2n1 (configuration not stated),-23.1% (inactive)
9,COC(=O)C1CCCCC1C(=O)OC (configuration not stated),-11.1% (inactive)
10,CC(C)(C)NO,7.3% (inactive)
11,CN1CCN(CCN2C(=O)c3ccccc3C2=O)CC1,-12.3% (inactive)
12,COc1cc2ccc3c4cc(OC)c(OCc5ccccc5)cc4cnc3c2cc1OC,40.5% (inactive)
13,Cc1ccc(O)c(C(=O)c2ccc(Cl)c(Cl)c2)c1,8.45% (inactive)
14,CC(C)c1sc([S-])n[n+]1-c1ccccc1,10.2% (inactive)
15,Cc1cc(C)[n+](C)c(/C=C/c2ccc([N+](=O)[O-])cc2)n1,14.2% (inactive)
16,COc1ccc(NC(C)=O)cc1Br,-12.8% (inactive)
17,Nc1nc(N)nc(-c2ccccc2NC(=O)c2ccccc2N)n1,2.15% (inactive)
